Assay outcomes deposited in PubChem BioAssay by NMMLSC.
A selection: hits, their analogues and other compounds. The true share with any hit is near 1.9%.
FPRL1 ligand = human FPRL1 ligand, with FPR counter-screen; AID 441; FPRL1-expressing cells, fluorescent ligand binding inhibition, flow cytometry; inhibition, % (test concentration not listed); hit rate 0.3% among 24,000
Proteasome disasm = blocks ATP-dependent breakdown of the yeast 26S proteasome | anti-FLAG beads, GFP-proteasome disassembly, flow cytometry | inhibition of disassembly, % (no concentration beside the values) | hit rate 0.2% among 24,000 | AID 751;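 active = inhibition of disassembly above about 33%, limit read from the data; inconclusive = likely self-fluorescent, control bead median signal at least 40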;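 note: higher percent means more bead fluorescence retained so stronger block of disassembly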
FPR ligand = ligands of human FPR, also counter-screen for FPRL1 ligands. P21462. FPR-expressing cells, fluorescent ligand binding, flow cytometry. inhibition, % (concentration not given with the values). hit rate 0.74% among 24,000. AID 440
Target sequence (P21462 whole entry, looked up): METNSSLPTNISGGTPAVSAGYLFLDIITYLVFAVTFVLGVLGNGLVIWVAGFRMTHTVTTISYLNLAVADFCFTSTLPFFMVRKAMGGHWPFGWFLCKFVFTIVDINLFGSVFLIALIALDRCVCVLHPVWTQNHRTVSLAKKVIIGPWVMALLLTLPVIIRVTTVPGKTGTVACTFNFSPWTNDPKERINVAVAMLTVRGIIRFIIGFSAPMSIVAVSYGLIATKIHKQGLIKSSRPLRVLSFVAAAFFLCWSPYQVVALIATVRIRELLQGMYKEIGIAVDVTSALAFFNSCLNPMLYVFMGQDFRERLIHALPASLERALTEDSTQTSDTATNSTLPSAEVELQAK
VLA-4 agonist = allosterically activates the human VLA-4 integrin. P13612. AID 528. Jurkat cells, LDV-FITC binding, flow cytometry. activation, % at 10 µM (by protocol). 24,000 tested, under 10 active;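 active = fluorescent ligand binding to cells raised by more than 40% of the manganese-induced maximum; inconclusive = compound's own fluorescence above 85% of the ligand control signal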
VLA-4 antagonist = inhibition of LDV-FITC ligand binding to human VLA-4 integrin | P13612 | Jurkat cells, LDV-FITC binding with Mn2+, flow cytometry; 100% = Mn2+-driven binding gain fully reversed | inhibition, % at 10 µM (by protocol) | hit rate 0.2% among 24,000 | AID 529;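 active = inhibition above 50%; inconclusive = compound itself fluorescent, judged against control cell fluorescence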
Jurkat autofluor = compound fluoresces in Jurkat cells, VLA-4 screen interference | compound autofluorescence, flow cytometry; hits give high values; 1 = vehicle-only cell background | fluorescence ratio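 (tested at 10 µM compound in the well)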 | hit rate 0.61% among 24,000 | AID 576;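 active = fluorescence ratio above 2.44, which is 1 plus 3 SD of all ratios; inconclusive = signal too bright to measure linearly, ratio around 10 or more; inactive = fluorescence ratio below 2.44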;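 note: green fluorescence of cells measured with 488 nm excitation and 530 nm emission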
A number is an active result; n = inactive; u = inconclusive; x = no result given. Cut-off read from the data, not from the text of the source, unless noted: active = inhibition above about 30%; inconclusive = no clear call, values can overlap the other calls; inactive = below that.

SMILES	FPRL1 ligand	Proteasome disasm	FPR ligand	VLA-4 agonist	VLA-4 antagonist	Jurkat autofluor
Cn1c(=O)oc2cc(S(=O)(=O)N3CCC(C(=O)NCC4COc5ccccc5O4)CC3)ccc21 (stereo not drawn)	n	n	31.1	n	n	n
Cc1cc(SCC(=O)c2ccccc2)n2nc(C)nc2n1	n	n	n	n	n	n
CC(C)N=c1cc2n(-c3ccc(Cl)cc3)c3ccccc3nc-2cc1Nc1ccc(Cl)cc1	n	n	n	u	u	3.9
Cc1oc2cc(OCC(=O)O)ccc2c(=O)c1Oc1ccccc1	n	n	n	u	u	n
Cc1cc(O)c(NC(=O)c2ccc(Br)o2)cc1C	n	n	n	n	n	n
C/C(O)=c1/ccc2cccc3nc(C)nc1c23	n	n	n	u	u	3.5
CCOC(=O)c1[nH]c(C)c(C(=O)NC2CCCCC2)c1C	n	n	n	u	u	n
COc1cccc(C2=NOC(C(=O)N3CCN(Cc4ccccc4)CC3)C2)c1OC (stereo not drawn)	n	n	n	n	n	n
COc1cccc(C2C(C(=O)c3cccs3)=C(O)C(=O)N2CCCn2ccnc2)c1OC (stereo not drawn)	n	n	32	n	n	n
COc1ccc(CNC(=O)c2cc(C3CC3)on2)cc1	n	n	n	n	n	n
COc1cccc(C2C(C(=O)c3sc(C)nc3C)=C(O)C(=O)N2CCN2CCOCC2)c1 (stereo not drawn)	n	x	n	x	x	x
CC1(C)CC(=O)C2=C(C1)NC(=O)CC2c1cc2c(cc1Br)OCO2 (stereo not drawn)	n	n	n	u	u	n
Cc1ccc(CCNC(=O)CN2C(=O)COc3ccccc32)cc1	n	n	n	n	62	n
CC(C)(C)NC(=O)NC(=O)COc1ccccc1C#N	n	n	n	u	u	4.04
Cc1nnc(SCC(C)C)[nH]c1=O	n	n	n	u	u	n
CCCOc1ccc(C2C(C(=O)c3ccco3)=C(O)C(=O)N2CCCn2ccnc2)cc1 (stereo not drawn)	n	x	55	x	x	x
COc1ccc(OC)c(C2C=C(c3ccc(C)c(C)c3)Nc3nnnn32)c1 (stereo not drawn)	n	n	n	u	u	3.64
COc1ccc2[nH]c(C)c(C(=O)CN(C)C)c2c1	n	n	n	n	n	n
CCOc1ccccc1C1C(C(=O)Nc2ccccc2OC)=C(C)Nc2nc(CCCO)nn21 (stereo not drawn)	n	n	n	n	n	n
COc1ccc(C(=O)N2CCN=C2SCc2cccnc2)c(OC)c1	n	n	n	n	n	n
C=CCN1C(=O)/C(=C2\SC(N3CCOCC3)=NC2=O)c2cc(Br)ccc21	n	n	n	n	n	n
CC1CCN(S(=O)(=O)c2ccc3c(c2)oc(=O)n3CC(=O)NCc2ccc3c(c2)OCO3)CC1	n	n	38.8	n	n	n
O=C(CCN1C(=O)C2C3C=CC(C3)C2C1=O)NCCN1CCCc2ccccc21 (stereo not drawn)	n	n	n	n	n	n
Cn1c(=O)oc2cc(S(=O)(=O)N3CCC(C(=O)NCc4cccs4)CC3)ccc21	n	n	n	n	n	n
CCCN(CCC)CCCNS(=O)(=O)c1ccc2c(c1)oc(=O)n2C	n	n	n	u	u	3.7
SMILES	FPRL1 ligand	Proteasome disasm	FPR ligand	VLA-4 agonist	VLA-4 antagonist	Jurkat autofluor
CN(c1ccc(OCc2nnc(-c3ccccc3)o2)cc1)S(=O)(=O)c1ccccc1	n	n	n	n	n	n
CCOc1ccc(/C=c2\sc3nc(-c4ccco4)nn3c2=O)cc1OCC	n	41.7	n	n	n	n
Cn1c2ccccc2c2c(C(=O)O)cn(C3CCCC3)c(=O)c21	n	n	n	n	51	n
COCc1nnc(NC(=O)c2ccc(S(=O)(=O)N3CCCCCC3)cc2)o1	n	n	n	u	u	2.5
CC(C)C(C(=O)Nc1ccc2c(c1)OCO2)N1C(=O)c2ccccc2C1=O (stereo not drawn)	n	n	n	n	n	n
COc1ccc(NC(=O)CSc2ccccn2)cc1OC	n	n	n	n	n	n
Cn1c(Cn2c(=O)sc3ccccc32)nnc1SCc1ccc(F)cc1	n	n	n	n	n	n
CCOc1cc(C2NC(=O)N(C)C(C)=C2C(=O)OC)cc(Br)c1O (stereo not drawn)	n	n	n	u	u	4.35
Cc1ccc(C2C3CSCC=C3C(C#N)=C(N)C2(C#N)C#N)cc1 (stereo not drawn)	n	40	n	u	u	8.8
COCCCN1C(=O)C(O)=C(C(=O)c2ccco2)C1c1ccccc1 (stereo not drawn)	n	x	43	x	x	x
O=C(Nc1ccc(Nc2ccccc2)cc1)c1ccc(Br)o1	34.2	x	n	x	x	x
COc1ccccc1C1C(C(N)=O)=C(C)Nc2nc(-c3ccc(Cl)cc3)nn21 (stereo not drawn)	n	n	n	n	n	n
Cn1c2ccccc2c2c(C(=O)N3CCN(c4ccccn4)CC3)cn(C3CCCC3)c(=O)c21	n	n	n	n	n	n
Cc1nc2c(nnn2Cc2ccccc2)c(=O)n1-c1ccccc1	n	n	n	u	u	n
C=CCOc1cccc(C2C(C(=O)c3ccco3)=C(O)C(=O)N2CCN2CCOCC2)c1 (stereo not drawn)	n	x	62.6	x	x	x
O=C(c1ccco1)c1nnn(Cc2ccccc2)c1-c1ccccc1	n	n	n	n	n	n
O=C(C1=C(O)C(=O)N(CCCN2CCOCC2)C1c1ccccn1)c1cccs1 (stereo not drawn)	n	x	n	x	x	x
CCOc1cc2[nH]c(=S)n(CCCCC(=O)NCc3ccco3)c(=O)c2cc1OCC	n	n	n	n	n	n
Cc1cccc2sc(NC(=O)C3CCCN(S(=O)(=O)c4cccc5nonc45)C3)nc12 (stereo not drawn)	n	n	n	u	u	2.6
c1ccc(CCNc2nc3ccccc3n3nnnc23)cc1	n	n	n	u	u	9.24
CCC(SC1=Nc2ccccc2C2=NC(CC(C)C)C(=O)N12)C(=O)Nc1ccc2c(c1)OCO2 (stereo not drawn)	n	n	58.3	u	u	n
CC(C)CCNC(=O)c1ccc2c(c1)N(Cc1ccccc1)C(=O)CS2=O (stereo not drawn)	n	n	n	n	n	n
COc1ccc(C2C(C(=O)N3CCN(c4ccccc4F)CC3)c3ccccc3C(=O)N2C)cc1 (stereo not drawn)	n	n	n	n	n	n
O=C(c1cc(-c2ccco2)on1)N1CCc2ccccc2C1	n	n	n	n	n	n
Cc1onc(-c2ccccc2)c1C(=O)NC(CC(=O)O)c1ccc(OC(C)C)cc1 (stereo not drawn)	n	n	n	n	86.5	n
CCOC(=O)N1CCC(NS(=O)(=O)c2cc3c(cc2Cl)NC(=O)CO3)CC1	n	n	n	u	u	5.1
COc1ccc(N2CCN(C(=O)CSc3nnc(Cn4nnc5ccccc54)n3C)CC2)cc1	n	n	n	n	n	n
Cc1cc2cc(CCNC(=O)C(C)C)c(=O)[nH]c2cc1C	n	n	n	n	n	n
